Measurements published in the supplement of paper PMC10412459.

Tested on: K562 SF3B1 K700E vs K562 SF3B1 WT
Test: surviving fraction ratio K562 SF3B1 K700E / K562 SF3B1 WT (each relative to DMSO); higher = less selective killing of SF3B1 K700E cells
Settings: 5 days
In short: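 Each value is the mutant-to-wild-type ratio of surviving fractions, with both fractions normalised to DMSO and viability read by CellTiter-Glo. Isogenic K562 cells with an engineered mutant allele and their matched wild-type counterparts were seeded at 250 cells per well in 384-well plates. After 24 h, an in-house 80-compound library was added at 0.5, 1, 5, 10, 50, 100, 500 and 1,000 nM, followed by 5 d of continuous culture.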

Compound: CS(=O)(=O)CCNCc1ccc(-c2ccc3ncnc(Nc4ccc(OCc5cccc(F)c5)c(Cl)c4)c3c2)o1 [lapatinib]
- surviving fraction ratio K562 SF3B1 K700E / K562 SF3B1 WT (0.5nM): 0.726
- surviving fraction ratio K562 SF3B1 K700E / K562 SF3B1 WT (1nM): 0.755
- surviving fraction ratio K562 SF3B1 K700E / K562 SF3B1 WT (5nM): 0.828
- surviving fraction ratio K562 SF3B1 K700E / K562 SF3B1 WT (10nM): 0.669
- surviving fraction ratio K562 SF3B1 K700E / K562 SF3B1 WT (50nM): 0.99
- surviving fraction ratio K562 SF3B1 K700E / K562 SF3B1 WT (100nM): 0.906
- surviving fraction ratio K562 SF3B1 K700E / K562 SF3B1 WT (500nM): 0.898
- surviving fraction ratio K562 SF3B1 K700E / K562 SF3B1 WT (1000nM): 0.665

Compound: CCCS(=O)(=O)Nc1ccc(F)c(C(=O)c2c[nH]c3ncc(Cl)cc23)c1F
- surviving fraction ratio K562 SF3B1 K700E / K562 SF3B1 WT (0.5nM): 1.33
- surviving fraction ratio K562 SF3B1 K700E / K562 SF3B1 WT (1nM): 1.07
- surviving fraction ratio K562 SF3B1 K700E / K562 SF3B1 WT (5nM): 1.13
- surviving fraction ratio K562 SF3B1 K700E / K562 SF3B1 WT (10nM): 0.874
- surviving fraction ratio K562 SF3B1 K700E / K562 SF3B1 WT (50nM): 1.13
- surviving fraction ratio K562 SF3B1 K700E / K562 SF3B1 WT (100nM): 0.998
- surviving fraction ratio K562 SF3B1 K700E / K562 SF3B1 WT (500nM): 1.1
- surviving fraction ratio K562 SF3B1 K700E / K562 SF3B1 WT (1000nM): 1.06

Compound: COc1cc2ncnc(Nc3ccc(F)c(Cl)c3)c2cc1OCCCN1CCOCC1 [gefitinib]
- surviving fraction ratio K562 SF3B1 K700E / K562 SF3B1 WT (0.5nM): 0.645
- surviving fraction ratio K562 SF3B1 K700E / K562 SF3B1 WT (1nM): 0.787
- surviving fraction ratio K562 SF3B1 K700E / K562 SF3B1 WT (5nM): 0.848
- surviving fraction ratio K562 SF3B1 K700E / K562 SF3B1 WT (10nM): 0.768
- surviving fraction ratio K562 SF3B1 K700E / K562 SF3B1 WT (50nM): 0.792
- surviving fraction ratio K562 SF3B1 K700E / K562 SF3B1 WT (100nM): 0.802
- surviving fraction ratio K562 SF3B1 K700E / K562 SF3B1 WT (500nM): 0.781
- surviving fraction ratio K562 SF3B1 K700E / K562 SF3B1 WT (1000nM): 0.907

Compound: C=CC(=O)Nc1cc2c(Nc3ccc(F)c(Cl)c3)ncnc2cc1OCCCN1CCOCC1 [canertinib]
- surviving fraction ratio K562 SF3B1 K700E / K562 SF3B1 WT (0.5nM): 0.814
- surviving fraction ratio K562 SF3B1 K700E / K562 SF3B1 WT (1nM): 0.878
- surviving fraction ratio K562 SF3B1 K700E / K562 SF3B1 WT (5nM): 0.921
- surviving fraction ratio K562 SF3B1 K700E / K562 SF3B1 WT (10nM): 0.888
- surviving fraction ratio K562 SF3B1 K700E / K562 SF3B1 WT (50nM): 0.721
- surviving fraction ratio K562 SF3B1 K700E / K562 SF3B1 WT (100nM): 0.79
- surviving fraction ratio K562 SF3B1 K700E / K562 SF3B1 WT (500nM): 0.72
- surviving fraction ratio K562 SF3B1 K700E / K562 SF3B1 WT (1000nM): 0.639

Compound: COc1cc([C@@H]2c3cc4c(cc3[C@@H](O[C@@H]3O[C@@H]5CO[C@@H](C)O[C@H]5[C@H](O)[C@H]3O)[C@H]3COC(=O)[C@H]23)OCO4)cc(OC)c1O [etoposide]
- surviving fraction ratio K562 SF3B1 K700E / K562 SF3B1 WT (0.5nM): 0.966
- surviving fraction ratio K562 SF3B1 K700E / K562 SF3B1 WT (1nM): 0.974
- surviving fraction ratio K562 SF3B1 K700E / K562 SF3B1 WT (5nM): 0.905
- surviving fraction ratio K562 SF3B1 K700E / K562 SF3B1 WT (10nM): 0.771
- surviving fraction ratio K562 SF3B1 K700E / K562 SF3B1 WT (50nM): 0.842
- surviving fraction ratio K562 SF3B1 K700E / K562 SF3B1 WT (100nM): 1.01
- surviving fraction ratio K562 SF3B1 K700E / K562 SF3B1 WT (500nM): 1.72
- surviving fraction ratio K562 SF3B1 K700E / K562 SF3B1 WT (1000nM): 1.51

Compound: CN1CC[C@H](c2c(O)cc(O)c3c(=O)cc(-c4ccccc4Cl)oc23)[C@H](O)C1 [Flavopiridol]
- surviving fraction ratio K562 SF3B1 K700E / K562 SF3B1 WT (0.5nM): 0.8
- surviving fraction ratio K562 SF3B1 K700E / K562 SF3B1 WT (1nM): 0.83
- surviving fraction ratio K562 SF3B1 K700E / K562 SF3B1 WT (5nM): 0.793
- surviving fraction ratio K562 SF3B1 K700E / K562 SF3B1 WT (10nM): 0.847
- surviving fraction ratio K562 SF3B1 K700E / K562 SF3B1 WT (50nM): 0.916
- surviving fraction ratio K562 SF3B1 K700E / K562 SF3B1 WT (100nM): 0.929
- surviving fraction ratio K562 SF3B1 K700E / K562 SF3B1 WT (500nM): 1.89
- surviving fraction ratio K562 SF3B1 K700E / K562 SF3B1 WT (1000nM): 2.25

Compound: C[C@]1(O)C[C@@H](c2nc(-c3ccc4ccc(-c5ccccc5)nc4c3)c3c(N)nccn32)C1
- surviving fraction ratio K562 SF3B1 K700E / K562 SF3B1 WT (0.5nM): 0.876
- surviving fraction ratio K562 SF3B1 K700E / K562 SF3B1 WT (1nM): 0.823
- surviving fraction ratio K562 SF3B1 K700E / K562 SF3B1 WT (5nM): 0.862
- surviving fraction ratio K562 SF3B1 K700E / K562 SF3B1 WT (10nM): 0.829
- surviving fraction ratio K562 SF3B1 K700E / K562 SF3B1 WT (50nM): 0.861
- surviving fraction ratio K562 SF3B1 K700E / K562 SF3B1 WT (100nM): 0.795
- surviving fraction ratio K562 SF3B1 K700E / K562 SF3B1 WT (500nM): 0.804
- surviving fraction ratio K562 SF3B1 K700E / K562 SF3B1 WT (1000nM): 0.873

Compound: NC1(c2ccc(-c3nc4ccn5c(=O)[nH]nc5c4cc3-c3ccccc3)cc2)CCC1
- surviving fraction ratio K562 SF3B1 K700E / K562 SF3B1 WT (0.5nM): 0.882
- surviving fraction ratio K562 SF3B1 K700E / K562 SF3B1 WT (1nM): 0.849
- surviving fraction ratio K562 SF3B1 K700E / K562 SF3B1 WT (5nM): 0.841
- surviving fraction ratio K562 SF3B1 K700E / K562 SF3B1 WT (10nM): 0.686
- surviving fraction ratio K562 SF3B1 K700E / K562 SF3B1 WT (50nM): 0.61
- surviving fraction ratio K562 SF3B1 K700E / K562 SF3B1 WT (100nM): 0.706
- surviving fraction ratio K562 SF3B1 K700E / K562 SF3B1 WT (500nM): 0.654
- surviving fraction ratio K562 SF3B1 K700E / K562 SF3B1 WT (1000nM): 0.626

Compound: O=C(O)C1(C(=O)O)CCC1.[NH2-].[NH2-].[Pt+2] [carboplatin]
- surviving fraction ratio K562 SF3B1 K700E / K562 SF3B1 WT (0.5nM): 0.765
- surviving fraction ratio K562 SF3B1 K700E / K562 SF3B1 WT (1nM): 0.799
- surviving fraction ratio K562 SF3B1 K700E / K562 SF3B1 WT (5nM): 0.905
- surviving fraction ratio K562 SF3B1 K700E / K562 SF3B1 WT (10nM): 0.829
- surviving fraction ratio K562 SF3B1 K700E / K562 SF3B1 WT (50nM): 0.917
- surviving fraction ratio K562 SF3B1 K700E / K562 SF3B1 WT (100nM): 0.764
- surviving fraction ratio K562 SF3B1 K700E / K562 SF3B1 WT (500nM): 0.917
- surviving fraction ratio K562 SF3B1 K700E / K562 SF3B1 WT (1000nM): 0.762
